Source: PubChem (National Center for Advancing Translational Sciences (NCATS))
An excerpt weighted towards active compounds, which were near 2.9% of everything screened.
Pol beta inh – qHTS Assay for Inhibitors of DNA Polymerase Beta | Potency, µM (titrated, usually from 114 µM), without a hit: at the highest dose activity change, negative = inhibition, actives largely listed as inhibitors | 340,000 tested, 1.3% active | P06746 | Pol beta primer extension/strand displacement, fluorescence kinetic | AID 485314, 2010; note: potency is the fitted concentration of half-maximal effect; % is set by controls: 0 for no effect and ±100 for the full control effect
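Values derive from four-parameter Hill fits of normalized kinetic data: reads at 0 and 10 min following addition of 50 nM substrate to 10 nM Pol beta preincubated 15 min with compound.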
Pol kappa inh-1 – qHTS for Inhibitors of Polymerase Kappa; DNA polymerase kappa (Homo sapiens), Q9UBT6; 400,000 tested, 0.53% active; purified Pol kappa, fluorescent DNA synthesis assay, 10 min; Potency, µM (highest dose often 107 µM), for inactives: at the top dose activity, negative = inhibition, most hits filed as inhibitors; note: potency is the fitted concentration of half-maximal effect; % is set by controls: 0 for no effect and ±100 for the full control effect
Target sequence (Q9UBT6 whole entry, looked up): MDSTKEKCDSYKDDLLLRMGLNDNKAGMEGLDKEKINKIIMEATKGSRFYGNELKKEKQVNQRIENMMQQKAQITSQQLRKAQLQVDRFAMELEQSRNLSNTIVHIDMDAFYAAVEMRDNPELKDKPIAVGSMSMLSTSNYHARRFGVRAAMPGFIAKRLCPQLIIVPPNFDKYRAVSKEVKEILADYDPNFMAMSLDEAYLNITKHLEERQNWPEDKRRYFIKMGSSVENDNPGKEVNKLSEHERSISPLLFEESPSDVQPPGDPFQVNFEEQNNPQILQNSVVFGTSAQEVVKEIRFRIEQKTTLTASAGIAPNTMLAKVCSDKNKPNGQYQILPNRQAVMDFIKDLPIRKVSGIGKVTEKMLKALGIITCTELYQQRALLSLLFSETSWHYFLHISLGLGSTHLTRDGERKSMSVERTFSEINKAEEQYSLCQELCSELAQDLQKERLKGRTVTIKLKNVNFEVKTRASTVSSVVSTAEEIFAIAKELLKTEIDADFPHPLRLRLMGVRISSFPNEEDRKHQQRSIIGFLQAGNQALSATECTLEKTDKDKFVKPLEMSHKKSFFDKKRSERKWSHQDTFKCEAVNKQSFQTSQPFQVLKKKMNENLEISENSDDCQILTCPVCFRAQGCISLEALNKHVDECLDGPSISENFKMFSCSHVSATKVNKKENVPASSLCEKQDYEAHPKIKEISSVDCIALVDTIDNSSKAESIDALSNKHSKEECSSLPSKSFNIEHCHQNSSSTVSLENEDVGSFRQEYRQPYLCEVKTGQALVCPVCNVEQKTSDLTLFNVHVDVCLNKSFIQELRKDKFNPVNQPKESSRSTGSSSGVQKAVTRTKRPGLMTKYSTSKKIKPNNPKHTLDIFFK
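Here, compound and 10 nM enzyme are combined for 15 min at room temperature; adding 50 nM substrate (final) starts DNA synthesis, tracked by fluorescence at 0 and 10 min against buffer-only wells.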
POLI inh – qHTS for Inhibitors of Polymerase Iota. Pol iota fluorescent replication assay, 10 min. Potency, µM (series often up to 115 µM), for the others: at the highest dose activity, negative = inhibition, hits mostly inhibitors. 390,000 tested, 1% active. AID 588590, 2011; note: potency is the fitted concentration of half-maximal effect
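Fluorescent replication assay read twice, at 0 min and 10 min after adding 50 nM (final) substrate. Enzyme (10 nM) and compounds were first incubated 15 min at room temperature; enzyme-free buffer wells were negative controls.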
ALOX12 inh – Primary qHTS assay for inhibitors of human arachidonate 12S-lipoxygenase (ALOX12): Round 2; purified 12hLO, xylenol orange hydroperoxide absorbance; 580,000 tested, 1.1% active; Polyunsaturated fatty acid lipoxygenase ALOX12 (Homo sapiens), P18054; Potency, µM (highest dose often 108 µM), for the others: at the highest dose activity change, negative = inhibition, hits mostly inhibitors; note: potency is the fitted concentration of half-maximal effect; % is set by controls: 0 for no effect and ±100 for the full control effect
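Hydroperoxide product was detected by ferrous iron/xylenol orange as the 573 to 405 nm absorbance ratio. Arachidonic acid at 40 uM (final) was turned over for 30 min at room temperature by 150 nM human 12hLO, pH 7.0 Hepes buffer, after 15 min compound preincubation.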
Pol eta inh-1 – qHTS for Inhibitors of Polymerase Eta. DNA polymerase eta (Homo sapiens), Q9Y253. recombinant Pol eta, fluorescent DNA replication assay. Potency, µM (series often up to 114 µM), inactives show top-dose activity change, negative = inhibition, usual class: inhibitors. 390,000 tested, 1.2% active. AID 588591, 2011; note: potency is the fitted concentration of half-maximal effect; % is set by controls: 0 for no effect and ±100 for the full control effect
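Pol eta (10 nM) was preincubated with compounds for 15 min at room temperature, after which fluorescent replication substrate (50 nM final) was added to start the reaction. Fluorescence was read kinetically at 0 and 10 min.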
PI5P4Ka inh – qHTS for Inhibitors of phosphatidylinositol 5-phosphate 4-kinase (PI5P4K); PI5P4Kalpha enzyme, ADP-Glo luminescence, 60 min; active compounds read low; max response, %; 330,000 tested, 1.2% active; AID 652105, 2013; active = max response of -50% or lower; inconclusive = between -30% and -50%; inactive = -30% or higher; note: value at the top dose of about 77 µM; % is set by controls: 0 for no effect and ±100 for the full control effect
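Compounds were pin-transferred onto PI5P4Kalpha and substrate in HEPES pH 7.4 buffer with EGTA, CHAPS and 5% DMSO. ATP (5 microM final) started the reaction, which ran 60 minutes at room temperature before ADP-Glo detection.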
GALK inh confirm – Confirmation Assay for Inhibitors of Human Galactokinase (GALK); purified GALK, Kinase-Glo ATP depletion luminescence; shares compounds with Pol eta inh-1; Potency, µM (top dose mostly 115 µM), without a hit: at the highest dose activity, negative = inhibition, hits mostly inhibitors; AID 2015, 2009; 150 tested, 70% active
GALK redox cs – Confirmatory Assay for Inhibitors of Human Galactokinase (GALK): Phenol-HRP redox assay counterscreen; 150 tested, 40% active; Potency, µM (highest dose often 115 µM), inactives show top-dose activity change, negative = H2O2 signal, hits mostly inhibitors; shares compounds with Pol eta inh-1; Phenol red-HRP H2O2 redox cycling, absorbance 600 nm; AID 2035, 2009
HEK293 tox – Secondary Assay for Inhibitors of Human Galactokinase (GALK): HEK-293 Cell Viability Assay | shares compounds with Pol eta inh-1 | HEK-293 viability, ATP luminescence (CellTiter-Glo), 24/48 h | Potency, µM (doses to about 46.1 µM), for the others: at the highest dose activity change, negative = cytotoxicity, usual class: inhibitors | 170 tested, 10% active | AID 2547, 2010; note: potency is the fitted concentration of half-maximal effect; % is set by controls: 0 for no effect and ±100 for the full control effect
Pol kappa inh-2 – qHTS for Inhibitors of Polymerase Kappa: Confirmatory Assay for Cherry-picked Compounds; shares compounds with Pol eta inh-1; purified Pol-kappa, fluorescent strand-displacement substrate; Potency, µM, usual class: inhibitors; 920 tested, 76% active; note: potency is the fitted concentration of half-maximal effect
Pol eta inh-2 – qHTS for Inhibitors of Polymerase Eta: Confirmatory Assay for Cherry-picked Compounds | shares compounds with Pol eta inh-1 | Pol eta primer extension, TAMRA/BHQ fluorescence, 10 min | Potency, µM, hits mostly inhibitors | 2,600 tested, 64% active; note: potency is the fitted concentration of half-maximal effect
* marks the source's active call; other numbers are inactive results. Unless noted, calls come from the whole dose curve; as a rule, active = well fitted curve in the direction sought with a large enough effect; inconclusive = small, poorly fitted or top-dose-only effect, or another doubt; inactive = no such curve, though single readings can be large; an effect the other way counts as inactive or inconclusive.

COc1ccc(C(=O)Oc2ccc3c(-c4ccc(OC)cc4)cc(=O)oc3c2)cc1 was read as ALOX12 inh -12%.
Screening N#Cc1c(F)cccc1NCCNc1cc(Cl)nc(N)n1 returned ALOX12 inh -29%.
`COc1ccc(C2N=C(Nc3nc4ccccc4o3)NC3=C2C(=O)CC(C)(C)C3)cc1` (centres undefined) gave Pol kappa inh-1 -15%, POLI inh 9% and HEK293 tox -16%.
`COC(=O)c1cc(NC(=O)c2ccc3c(c2)NC(=O)c2ccccc2S3)cc(C(=O)OC)c1` gave Pol beta inh 6.3µM*, Pol kappa inh-1 -32%, POLI inh inconclusive, ALOX12 inh -22%, Pol eta inh-1 50µM*, Pol kappa inh-2 9.5* and Pol eta inh-2 inconclusive.
For COCCN(Cc1cc2ccccc2[nH]c1=O)C(=O)c1cc(OC)cc(OC)c1 the results were ALOX12 inh 4%.
Cc1noc(C)c1S(=O)(=O)Nc1ccc(C(=O)Nc2ccc(OC(F)(F)F)cc2)cc1 was read as Pol beta inh 33%, Pol kappa inh-1 4%, POLI inh 11%, ALOX12 inh -25%, Pol eta inh-1 -17%, PI5P4Ka inh 10, GALK inh confirm 33µM*, GALK redox cs 1% and HEK293 tox inconclusive.
O=C(Cc1ccc(Br)cc1)Nc1ncc([N+](=O)[O-])s1 was read as Pol beta inh inconclusive, Pol kappa inh-1 -5%, POLI inh inconclusive, ALOX12 inh 0%, Pol eta inh-1 inconclusive, PI5P4Ka inh inconclusive, Pol kappa inh-2 inconclusive and Pol eta inh-2 inconclusive.
CNS(=O)(=O)c1cc(-c2nnc(Nc3ccc(C)cc3C)c3ccccc23)ccc1C was read as ALOX12 inh 15%.
Cc1cccnc1NC(=O)CNC(=O)c1sc2ccccc2c1Cl was read as Pol kappa inh-1 12%, POLI inh 13%, ALOX12 inh -1%, Pol eta inh-1 -15% and PI5P4Ka inh -2.
`O=C(Nc1ccc2oc(-c3ccccc3)cc(=O)c2c1)c1ccccc1` gave ALOX12 inh -15%.
COc1cccc(C(=O)NC2C(=O)N3C(C(=O)O)=C(COC(C)=O)CSC23)c1 (centres undefined) was read as Pol kappa inh-1 inconclusive, POLI inh inconclusive, ALOX12 inh inconclusive, Pol eta inh-1 50µM*, PI5P4Ka inh -7 and Pol eta inh-2 76*.
Screening O=C(O)CN1C(=O)/C(=C/c2ccc(-c3cccc(Cl)c3)o2)SC1=S returned Pol kappa inh-2 34* and Pol eta inh-2 inconclusive.
For N#C/C(=C\c1ccc(C(=O)O)cc1)c1nc2sc3c(c2c(=O)[nH]1)CCCC3 the results were Pol beta inh 50µM*, Pol kappa inh-1 inconclusive, POLI inh inconclusive, ALOX12 inh inconclusive, Pol eta inh-1 20µM*, PI5P4Ka inh -50* and Pol eta inh-2 30*.
COc1cc(/C=C2/C(=O)NN(c3ccc(C)c(Cl)c3)C2=O)cc([N+](=O)[O-])c1O was read as Pol beta inh 35µM*, Pol kappa inh-1 4%, POLI inh 8%, ALOX12 inh 40µM*, Pol eta inh-1 28µM*, PI5P4Ka inh -67* and Pol eta inh-2 85*.
For COc1cccc(NC(=O)/C=C/c2ccco2)c1 the results were Pol beta inh -8%, Pol kappa inh-1 -12%, POLI inh 20%, ALOX12 inh -24%, Pol eta inh-1 -15% and PI5P4Ka inh -4.
`O=c1c(Cl)c(Oc2cccc(OCC(F)(F)F)c2)cnn1-c1ccc(C(F)(F)F)cn1` gave ALOX12 inh 6%.
`CCCCNC(=O)N1CC(C(=O)N2CCCC(C(=O)OCC)C2)CC(c2ccc(F)c(C)c2)C1` (centres undefined) gave ALOX12 inh 55%.
For CCOc1ccc(C(C)NC(=S)NC2CCCCC2)cc1OCC (centres undefined) the results were Pol beta inh 2%, Pol kappa inh-1 -8%, POLI inh 97%, ALOX12 inh inconclusive, Pol eta inh-1 inconclusive and PI5P4Ka inh 12.
`CCOC1CCOC2(CCN(C(=O)c3nn(C)c4ccccc34)CC2)C1` (centres undefined) gave ALOX12 inh 17%.
